Consider 93 compounds from PubChem BioAssay AID624483 (NMMLSC, 2012).

SMILES strings stand for the structures. The whole screen tested about 360,000 compounds, of which about 11,000 (3.1%) were called active. Another 2% or so got no clear call; they are omitted. No stated cut-off is given here; in the data, active means fluorescence intensity above about 16000; inconclusive means no clear call, values can overlap the other calls; inactive means below that. The sample as a whole holds a higher share of actives than the screen did.

The assay in a line: counter-screen for toxin protease inhibitors: compound fluorescence, primary screen, artefact control for toxin protease inhibitor project, biochemical, multiplex microsphere, HTS (AID 624483). The conditions noted are these: compound autofluorescence counterscreen, microsphere flow cytometry; stronger effect = higher value. (In general: The purpose of a counterscreen is to sort out artefacts and off-target activity.)
With `Cn1nnnc1SCC(=O)N1CCN(C(c2ccccc2)c2ccccc2)CC1`, the fluorescence intensity was 3570 (inactive). With `CS(=O)(=O)c1cccc(-c2ccc3nncn3c2)c1`, the fluorescence intensity was 3880 (inactive).

As for `O=C(CSc1nccc(=O)[nH]1)Nc1ccc(N2CCOCC2)c(Cl)c1`, the fluorescence intensity was 3800 (inactive). Then `COc1ccc(S(=O)(=O)N2CCCCCC2)cc1NC(=O)Cc1ccc(OC)c(OC)c1`, with 3920 (inactive); and `CCSc1ccccc1C(=O)NCc1ccc(OC)cc1`, with 24300 (active). `O=C(NCC(F)(F)F)Nc1nnc(C(F)(F)F)s1`: the fluorescence intensity is 2520 (inactive). Turning to `Cc1ccc(F)c(S(=O)(=O)NC(=O)C2(C)CCN2C(=O)CCc2cccs2)c1` (stereo not drawn), the fluorescence intensity is 3440 (inactive). The result for `CCc1nc2ccccc2c(C(=O)NCc2ccc(OC)cc2)c1C` reads 4980 (inactive). Then `CCCSc1nsc(N)n1`, with 17300 (active); and `COc1ccccc1NC(=O)c1c(Br)cnn1C`, with 2020 (inactive); and `O=C(N/N=C/c1sc(N2CCCCC2)nc1-c1cccs1)c1cccnc1`, with 16400 (active). Then `CC1(C(=O)OCC(=O)Nc2ncc(Cl)cc2Cl)CC1(Cl)Cl` (stereo not drawn), with 4330 (inactive); and `COc1cccc(C(NC(C)=O)c2nc(-c3ccccc3OC)cs2)c1` (stereo not drawn), with 3680 (inactive); and `CCc1nc2c(OCC(N)=O)cccn2c1N(C)C(=O)c1ccc(OC)cc1`, with 3440 (inactive). As for `CC(CC(=O)Nc1ccc(F)cc1F)S(=O)(=O)c1ccc2c(c1)NC(=O)CO2` (stereo not drawn), the fluorescence intensity is 6050 (inactive).

As to `C=CCn1c(CC(=O)Nc2cccc(OC)c2)nnc1SCC(=O)NC1CCCCC1`, the fluorescence intensity was 21000 (active). Then `Cn1sc(=O)c2cc(S(=O)(=O)NC3CC3)ccc21`, with 3800 (inactive); and `CC(=O)Nc1ccc(SCC(=O)Nc2ccccc2Oc2ccccc2)cc1`, with 2020 (inactive); and `COc1ccc(-c2nc3ccc(Br)cn3c2Cc2ccc(C)cc2)cc1OC`, with 4350 (inactive). Then `CCCCOc1ccc(NC(=O)CSCC(=O)OCC)cc1`, with 21000 (active); and `CCc1nc2ccc(C(=O)NC3CCN(Cc4ccccc4)CC3)cn2c1N(CC)CCOC`, with 3640 (inactive). The result for `CCOC(=O)c1cccc(NC(=O)CCn2nnc3ccccc32)c1` reads 4180 (inactive).

As for `CC(=O)OC[C@@H]1CN(Cc2ccccc2)C[C@H](n2cnc3c(NCc4ccco4)ncnc32)O1`, the fluorescence intensity was 3590 (inactive). In the case of `Cn1c(=O)cc(OCC(=O)N2CCN(c3ccccc3F)CC2)c2ccccc21`, the fluorescence intensity is 2380 (inactive). Then `Cc1noc(C)c1C(=O)OCC(=O)N1CCN(S(=O)(=O)c2ccc3ccccc3c2)CC1`, with 4540 (inactive); and `CCCOc1ccc(F)cc1-c1cc(C(=O)Nc2ccc(F)c(Cl)c2)[nH]n1`, with 3800 (inactive); and `Cc1ccc2c(=O)oc(N(C)C)nc2c1`, with 2560 (inactive). The result for `O=C(c1ccc2c(c1)OCO2)N1CCN(C(=O)c2ccco2)CC1` reads 20500 (active). The result for `CCOC(=O)N1CCN(C(c2ccnc3ccccc23)c2nnnn2-c2c(C)cccc2C)CC1` (stereo not drawn) reads 5760 (inactive); that for `CCCNC(=O)CCc1c(C)nc2c(c(C)nn2-c2ccc(C)cc2)c1C`, 3860 (inactive). Regarding `O=C(Nc1ccc2c(c1)nc1n2CCCCC1)c1cc(S(=O)(=O)N2CCOCC2)ccc1Cl`, the fluorescence intensity is 2940 (inactive). As for `O=c1cc(-c2ccccc2)nc(N2CCCCC2)[nH]1`, the fluorescence intensity was 6120 (inactive). With `O=c1ccc(S(=O)(=O)N2CCCC2)cn1Cc1nc(-c2ccccc2)no1`, the fluorescence intensity was 3920 (inactive).

With `FC(F)(F)c1nnc2c3ccccc3c(Cl)nn12`, the fluorescence intensity is 3190 (inactive). The result for `CC1CCN(C(=O)c2cc3nc(C4CC4)cc(C(F)(F)F)n3n2)CC1` reads 3040 (inactive); that for `CCOC(=O)N1CCN(C(=O)c2cnc3n(c2=O)CCS3)CC1`, 2800 (inactive). The result for `Cc1cccc(OCc2nnc(SCn3nnc4ccccc4c3=O)o2)c1` reads 4060 (inactive); that for `C=CCn1c(SCc2ccc(Cl)c(Cl)c2)nnc1C(CO)NC(=O)c1ccc(OC)cc1` (stereo not drawn), 2760 (inactive).

`CCOC(=O)c1c(C)n(C)c2ccc(OC)c(NS(=O)(=O)CC)c12`: the fluorescence intensity was 2300 (inactive). The result for `c1ccc(-c2ccnc3nc(-n4cccc4)nn23)cc1` reads 16400 (active); that for `CCOc1ccc(-n2c(SCC(N)=O)nnc2-c2ccco2)cc1`, 3680 (inactive). Then `COc1cccc(NC(=O)C2(C)CCN2Cc2ccccc2Cl)c1` (stereo not drawn), with 3880 (inactive). The result for `COC(C[C@@H](O)[C@H](C)[C@H](O)COCc1ccccc1)OC` reads 4260 (inactive); that for `O=C(NCc1ccccc1)C1c2ccccc2OCC(=O)N1C1CC1` (stereo not drawn), 5460 (inactive); that for `CCc1ccc(NC(=O)CSc2nc3ccccc3c(=O)n2CCN2CCOCC2)cc1`, 23500 (active).

Consider `C#CCNC(=O)C[C@@H]1C[C@@]2(C(=O)OCC)CCCC=C2N(Cc2ccco2)C1=O`, for which the fluorescence intensity is 4250 (inactive).

`c1ccc2[nH]c(-c3nc4ccccc4[nH]3)nc2c1`: the fluorescence intensity is 16500 (active). The result for `O=C(N1CCCCC1)N1CCN(C(=O)N2CCCCC2)CC1` reads 3210 (inactive); that for `Cc1ccc2[nH]c(=O)c(CN(CCCN(C)C)C(=O)Nc3cccc(Cl)c3)cc2c1`, 21500 (active).

On to `Cc1cc(=O)oc2c1ccc1ccccc12`, for which the fluorescence intensity was 3640 (inactive). Then `Nc1ccccc1Sc1cc(Cl)nnc1Cl`, with 3840 (inactive). Then `CCNC(=O)N1CCN(S(=O)(=O)c2ccc3c(c2)OCCCO3)CC1`, with 5340 (inactive); and `S=C1SCN(CCN2CCOCC2)CN1Cc1ccccc1`, with 24500 (active); and `CCOc1ccc(S(=O)(=O)n2ccnc2)c2ccccc12`, with 5760 (inactive). Then `COc1ccc(C(=O)NC(=S)N2CCCCC2c2cccnc2)cc1OC` (stereo not drawn), with 4080 (inactive).

`COc1ccc2oc(=O)cc(CN3CCOCC3)c2c1`: the fluorescence intensity is 4180 (inactive). The result for `COc1cccc(C(=O)NNC(=O)c2ccccc2Br)c1` reads 16700 (active). Then `CC(C)Oc1ccc(CN2CCC2(C)C(=O)NCc2ccc(C(F)(F)F)cc2)cc1` (stereo not drawn), with 4110 (inactive); and `Cc1cc(NC(=O)Nc2ccc(Cl)cc2)n(-c2ccccc2)n1`, with 5820 (inactive). In the case of `COc1ccc(NC(=O)NCc2ccc3c(c2)OCO3)c(OC)c1`, the fluorescence intensity is 5960 (inactive). The result for `CC(C)c1cccc(-c2csc(C(O)c3ccccc3)n2)c1` (stereo not drawn) reads 3800 (inactive); that for `CC(=O)Nc1cc(-c2ccccc2F)cn2c(-c3cccc(C(F)(F)F)c3)cnc12`, 3600 (inactive). Then `Clc1ccc(CSc2nnc([C@@H]3CCCN3)o2)cc1`, with 6580 (inactive); and `CN1CCN(S(=O)(=O)c2ccc3[nH]cc(C(=O)O)c(=O)c3c2)CC1`, with 21500 (active); and `N#Cc1ccc(-c2ccc(Cl)cc2)nc1Oc1ccc(F)cc1`, with 9640 (inactive). Then `CCOc1ccc(C(=O)Nc2nccs2)cc1[N+](=O)[O-]`, with 2430 (inactive).

For `COC(=O)c1ccc(C(=O)OC)c(NC(=S)N2CCCCC2)c1`, the fluorescence intensity is 5240 (inactive). Then `CCOC(=O)[C@]12CCC=C1N(CCC1=CCCCC1)C(=O)[C@H](CC(=O)NCc1ccc(C)o1)C2`, with 5770 (inactive); and `CCCCn1c(SCC(=O)NCCc2ccc(OC)c(OC)c2)nc2c1c(=O)n(C)c(=O)n2C`, with 22600 (active).

Turning to `CC(=O)Nc1cccc(-c2cc3nc(NCc4cccnc4)n(C)c(=O)c3s2)c1`, the fluorescence intensity was 3710 (inactive). The result for `CCOC(=O)Cn1c(SC)nc2sc3c(c2c1=O)CC(C)(C)OC3` reads 6860 (inactive). Regarding `c1nnc2c3c4c(sc3ncn12)CCC4`, the fluorescence intensity is 23300 (active).

Consider `COc1ccccc1NC(=O)C1=C(C)Nc2nnnn2C1c1cccc(Br)c1` (stereo not drawn), for which the fluorescence intensity is 20400 (active).

For `CCC(CC)C(=O)N1CCN(c2cccc(C)c2C)CC1`, the fluorescence intensity is 2200 (inactive).

On to `COc1ccc(-c2[nH][nH]c(=O)c2NC(=O)c2ccc([N+](=O)[O-])cc2)cc1`, for which the fluorescence intensity was 4210 (inactive). The result for `C=CCn1c(SCC(=O)NC(=O)Cc2ccccc2)nc2ccccc2c1=O` reads 8750 (inactive). The result for `COc1ccc(Cl)cc1-c1cc(C(=O)Nc2cc(OC)c(OC)c(OC)c2)[nH]n1` reads 3880 (inactive); that for `COc1ccc2c(c1OC)C(=O)OC2Nc1nc(-c2ccccc2)cs1` (stereo not drawn), 2960 (inactive).

Regarding `CCc1ccc([C@@H]2CC(=O)[C@@H]3CN(S(=O)(=O)c4ccc(C)cc4)[C@H](c4ccc(Cl)cc4)C[C@@H]3N2S(=O)(=O)c2ccc(C)cc2)cc1`, the fluorescence intensity is 6290 (inactive).

Turning to `O=[N+]([O-])c1ccccc1SNc1ccccn1`, the fluorescence intensity was 2510 (inactive).

Turning to `Cc1sc(NC(=S)NC(=O)c2cccs2)nc1-c1ccc(CC(C)C)cc1`, the fluorescence intensity is 19900 (active). Then `COc1ccc(OC)c(NC(=O)c2cc(-c3cc(F)ccc3OCC3CCCO3)n[nH]2)c1` (stereo not drawn), with 3690 (inactive). In the case of `COc1ccc(C(=O)CCC(=O)Nc2cccnc2)c(OC)c1`, the fluorescence intensity was 5960 (inactive). The result for `COc1cccc(NC(=O)CCNS(=O)(=O)c2ccc3c(c2)oc(=O)n3C)c1` reads 4240 (inactive).

On to `CCCC(=O)N1CCC1(C)C(=O)NS(=O)(=O)c1ccc(Cl)cc1` (stereo not drawn), for which the fluorescence intensity is 2920 (inactive).

Regarding `CN(C)CCCn1c(SCc2ccc(Cl)cc2)nnc1-c1ccncc1`, the fluorescence intensity was 3820 (inactive). As to `CC(OC(=O)c1ccccc1OCc1ccc(Cl)cc1)C(N)=O` (stereo not drawn), the fluorescence intensity is 4810 (inactive). Then `CCOC(=O)c1cc(C)sc1NC(=O)C1CCC1`, with 20200 (active); and `CC(=O)c1ccc(Nc2nc(C(N)c3ccccc3Cl)cs2)cc1` (stereo not drawn), with 3780 (inactive). On to `COc1ccc(OCC(=O)OCCN(C)C)cc1`, for which the fluorescence intensity is 2140 (inactive). `CN1C(=O)CC(N2CCN(c3ccccn3)CC2)C1=O` (stereo not drawn): the fluorescence intensity is 20700 (active). Then `CN(C)Cc1c(O)ccc2occ(C(O)c3ccccc3)c12` (stereo not drawn), with 2380 (inactive); and `Nc1nc(SCCOc2ccccc2)n[nH]1`, with 6950 (inactive).
